The record followed here is PubChem BioAssay (NCATS).

Assay [1] deals with Rap guanine nucleotide exchange factor 3 (Homo sapiens) (UniProt O95398). In words: Confirmatory qHTS for antagonist of cAMP-regulated guanine nucleotide exchange factor 3 (EPAC1) (AID 1645880). Also: nearly all actives have a fitted effect of over 55% in size. Also: potency is read from the fitted curve at half-maximal effect. The essentials:
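Released BODIPY-GDP fluoresces less than Rap1-bound BODIPY-GDP; the signal is followed at 480/540 nm at 5-min intervals over 30 min, after 5 min at room temperature. Reactions contain 100 nM EPAC1, 250 nM RAP1B-BODIPY-GDP and 50 uM GDP; results are normalized to ATA and DMSO.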
For orientation: Quantitative high-throughput screening tests each substance at several concentrations.

Assay [2] shares this target. In words: Confirmatory qHTS for agonist of cAMP-regulated guanine nucleotide exchange factor 3 (EPAC1) (AID 1645881). Also: nearly all actives have a fitted effect of over 75% in size. Also: potency is read from the fitted curve at half-maximal effect.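 As to activation: EPAC1 catalysed release of BODIPY-GDP from Rap1B seen as fluorescence loss; 100% = effect of cAMP agonist control.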
Assay [3] has as its target Rap guanine nucleotide exchange factor 4 (Homo sapiens) (UniProt Q8WZA2). In words: Confirmatory qHTS for agonist of cAMP-regulated guanine nucleotide exchange factor 4 (EPAC2) (AID 1645884).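 Also: nucleotide exchange releases bodipy-GDP from Rap1 and this lowers its fluorescence; nearly all actives have a fitted effect of over 65% in size.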 Also: potency is read from the fitted curve at half-maximal effect. As to activation: % is scaled to controls: 0 for no effect and ±100 for the full control effect.
Assay [4] shares this target. In words: Confirmatory qHTS for antagonist of cAMP-regulated guanine nucleotide exchange factor 4 (EPAC2) (AID 1645885). Also: nearly all actives have a fitted effect of over 25% in size. Also: potency is read from the fitted curve at half-maximal effect. As to activity change, negative = inhibition: % is scaled to controls: 0 for no effect and ±100 for the full control effect.
For assay [5], the target named is Rap guanine nucleotide exchange factor 3 (Homo sapiens) (UniProt O95398). In words: Counterscreen qHTS for antagonist of cAMP-regulated guanine nucleotide exchange factor 3 (EPAC1) (AID 1645888). Also: % of control where 0% means no effect. The essentials: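 Rap1B-BODIPY-GDP 250 nM + GDP 50 uM; cpds 7-pt, final 9.74 nM–152 uM (activator mode) or from 7.32 nM upwards (inhibitor mode); RT; FI 480/540 nm at 5 and 30 min, then ± cAMP, reread.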
Chain of Rap guanine nucleotide exchange factor 3 (Homo sapiens) (O95398 whole entry, looked up): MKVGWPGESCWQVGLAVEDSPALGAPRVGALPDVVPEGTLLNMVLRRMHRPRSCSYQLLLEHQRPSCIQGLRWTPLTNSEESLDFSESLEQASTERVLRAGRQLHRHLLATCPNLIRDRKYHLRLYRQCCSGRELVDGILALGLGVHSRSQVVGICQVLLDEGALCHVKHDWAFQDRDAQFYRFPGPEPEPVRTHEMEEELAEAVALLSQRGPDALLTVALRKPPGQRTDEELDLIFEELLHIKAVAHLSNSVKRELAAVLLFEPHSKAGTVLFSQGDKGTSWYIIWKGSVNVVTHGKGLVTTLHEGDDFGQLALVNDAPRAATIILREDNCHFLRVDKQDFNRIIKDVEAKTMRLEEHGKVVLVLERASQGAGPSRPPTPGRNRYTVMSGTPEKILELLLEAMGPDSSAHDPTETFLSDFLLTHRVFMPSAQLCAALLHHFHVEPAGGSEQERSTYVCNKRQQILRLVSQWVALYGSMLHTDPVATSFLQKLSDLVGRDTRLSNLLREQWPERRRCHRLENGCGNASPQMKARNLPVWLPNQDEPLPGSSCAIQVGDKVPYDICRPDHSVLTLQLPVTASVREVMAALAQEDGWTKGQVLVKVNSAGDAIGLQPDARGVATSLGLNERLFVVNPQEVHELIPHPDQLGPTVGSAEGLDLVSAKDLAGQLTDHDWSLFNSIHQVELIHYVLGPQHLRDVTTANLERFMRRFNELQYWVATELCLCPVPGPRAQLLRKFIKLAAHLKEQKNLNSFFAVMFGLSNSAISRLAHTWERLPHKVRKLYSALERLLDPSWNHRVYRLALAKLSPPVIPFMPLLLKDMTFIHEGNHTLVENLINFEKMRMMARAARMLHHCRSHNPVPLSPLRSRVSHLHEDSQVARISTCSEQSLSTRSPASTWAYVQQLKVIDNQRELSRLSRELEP
(In general: A counterscreen serves to expose hits that act by an unwanted route or on another target.)

Inconclusive results are not listed. Unmarked numbers belong to inactive results. Active and inactive are the calls of the source. Calls follow the shape of the dose curve; as a rule, active = well fitted curve in the direction sought with a large enough effect; inconclusive = small, poorly fitted or top-dose-only effect, or another doubt; inactive = no such curve, though single readings can be large; an effect the other way counts as inactive or inconclusive.

Chain of Rap guanine nucleotide exchange factor 4 (Homo sapiens) (Q8WZA2 whole entry, looked up): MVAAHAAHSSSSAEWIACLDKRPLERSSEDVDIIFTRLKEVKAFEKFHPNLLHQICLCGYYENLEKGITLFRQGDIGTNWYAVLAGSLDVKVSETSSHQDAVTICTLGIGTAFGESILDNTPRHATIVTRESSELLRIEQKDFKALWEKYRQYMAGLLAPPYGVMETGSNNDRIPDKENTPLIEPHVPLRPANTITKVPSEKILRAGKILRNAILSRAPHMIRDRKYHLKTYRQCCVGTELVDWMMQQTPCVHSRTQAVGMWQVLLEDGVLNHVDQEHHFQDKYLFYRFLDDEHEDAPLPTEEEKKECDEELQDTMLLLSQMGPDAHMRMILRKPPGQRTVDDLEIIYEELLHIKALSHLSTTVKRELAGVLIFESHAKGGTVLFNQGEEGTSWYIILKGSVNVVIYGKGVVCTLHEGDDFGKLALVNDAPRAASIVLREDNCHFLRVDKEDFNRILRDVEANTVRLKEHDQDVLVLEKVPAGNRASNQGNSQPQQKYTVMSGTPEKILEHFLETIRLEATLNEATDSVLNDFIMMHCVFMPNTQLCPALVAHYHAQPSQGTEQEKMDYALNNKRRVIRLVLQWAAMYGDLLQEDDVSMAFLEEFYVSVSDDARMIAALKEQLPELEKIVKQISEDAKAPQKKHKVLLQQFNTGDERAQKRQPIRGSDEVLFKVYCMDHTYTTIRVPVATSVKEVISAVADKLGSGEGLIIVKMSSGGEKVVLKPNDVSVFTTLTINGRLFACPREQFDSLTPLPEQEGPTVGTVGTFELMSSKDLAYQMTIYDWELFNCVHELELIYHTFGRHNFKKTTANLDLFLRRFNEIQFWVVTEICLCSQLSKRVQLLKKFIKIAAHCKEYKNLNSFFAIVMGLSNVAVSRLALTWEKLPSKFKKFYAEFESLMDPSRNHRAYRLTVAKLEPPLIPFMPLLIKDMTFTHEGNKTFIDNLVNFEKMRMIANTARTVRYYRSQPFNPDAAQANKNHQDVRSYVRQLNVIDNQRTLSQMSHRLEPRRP

On to `Cc1ccc(-c2cc([C@H]3[C@@H]4C=CCC[C@@]4(C)C(=O)N3Cc3ccccc3)ccc2F)cc1`, for which the Potency entry in assay [1], in assay [2] and in assay [4] was “inactive” each time. Moreover, in assay [3], the activation is -2.1% [at 17.1 µM, percent relative to cAMP agonist control]. In assay [5], the activity change, negative = inhibition was -9.39% [at 30.8 µM].

With `COc1ccc(N/C=C2\CCc3ccccc3C2=O)cc1`, the Potency result in assay [1], in assay [4] and in assay [5] was “inactive” each time. Besides, the Potency was 89.1 µM (active) in assay [2] and 100 µM (active) in assay [3].

With `O=C(Cn1cc(SCc2ccc(Cl)cc2)c2ccccc21)N1CCCC1`, the Potency entry in assay [1], in assay [2], in assay [3], in assay [4] and in assay [5] was “inactive” in each case.

Take `Cc1ccccc1-c1nc(CS(=O)(=O)CC(=O)N(C)C2CCCCC2)c(C)o1`: the Potency result in assay [1], in assay [2], in assay [3], in assay [4] and in assay [5] was “inactive” each time.

For the compound `C=CCn1c(SCC(=O)Nc2sccc2C(N)=O)nc2sc(CC)cc2c1=O`, the Potency result in assay [1], in assay [2] and in assay [4] was “inactive” throughout. In addition, in assay [3], the activation was 6.26% [at 17.1 µM, percent relative to cAMP agonist control]. Also, the activity change, negative = inhibition in assay [5] is -8.95% [at 30.8 µM].

As for `CCCCCC(=O)Nc1ccc(C2C(=O)c3ccccc3C2=O)cc1`, the Potency result in assay [1], in assay [2], in assay [3], in assay [4] and in assay [5] was “inactive” each time.

On to `Cc1ccc2nc(-c3ccccc3)c(Cc3ccccn3)n2c1`, for which the Potency entry in assay [1], in assay [2], in assay [3], in assay [4] and in assay [5] was “inactive” in each case.

In the case of `CN(C)C(=O)c1cccc(-c2cnc3c(NC=O)cc(-c4ccc(F)cc4)cn23)c1`, the Potency entry in assay [1], in assay [2], in assay [3], in assay [4] and in assay [5] was “inactive” each time.

As for `COc1ccc(OC)c(-c2nc3c(C#N)c[nH]n3c2NC2CCCCC2)c1`, the Potency entry in assay [1], in assay [2], in assay [3] and in assay [5] was “inactive” in each case. Also, the outcome in assay [4] is “inactive [at 12.7 µM]”.

On to `Cc1ccc(C)c(S(=O)(=O)/N=C2\C=C(NS(=O)(=O)c3ccccc3)C(=O)c3ccccc32)c1`, for which the Potency in assay [1] was 22.4 µM (active). Also, the Potency result in assay [2] and in assay [4] was “inactive” each time. Moreover, the activation in assay [3] is 3.6% [at 17.1 µM, percent relative to cAMP agonist control]. Also, the activity change, negative = inhibition in assay [5] is -11.3% [at 30.8 µM].

As to `CCc1ccc(S(=O)(=O)/N=C2\C=C(Nc3cccc(C(=O)O)c3)C(=O)c3ccccc32)cc1`, the Potency in assay [1] was 37.9 µM (active); in assay [4], 379 nM (active). Besides, the Potency result in assay [2], in assay [3] and in assay [5] was “inactive” throughout.

Consider `COc1cc2c(C#N)c(N3CCCC3)nc(N)c2c(N)n1`, for which the Potency in assay [1] was 37.9 µM (active). In addition, the Potency result in assay [2], in assay [3], in assay [4] and in assay [5] was “inactive” throughout.

Take `CCCC(C(=O)Nc1ccc(C)c(S(=O)(=O)N2CCOCC2)c1)c1ccccc1` (stereo not given): the Potency result in assay [1], in assay [2] and in assay [4] was “inactive” throughout. In addition, in assay [3], the activation is 4.3% [at 17.1 µM, percent relative to cAMP agonist control]. In addition, the activity change, negative = inhibition in assay [5] is -29.6% [at 30.8 µM].

With `COc1cc(C=NNc2ccc(S(=O)(=O)Nc3ccccc3C(=O)O)cc2[N+](=O)[O-])ccc1O`, the Potency in assay [1] was 20 µM (active). For the same compound, the Potency entry in assay [2] and in assay [4] was “inactive” each time. In addition, the activation in assay [3] is -6.92% [at 17.1 µM, percent relative to cAMP agonist control]. Also, the activity change, negative = inhibition in assay [5] is -11.1% [at 30.8 µM].

For `CCOc1cccc(C(=O)N(Cc2ccc(F)cc2)Cc2ccco2)c1`, the Potency result in assay [1], in assay [2], in assay [3], in assay [4] and in assay [5] was “inactive” in each case.

On to `O=C(N/N=C/c1c(O)n(-c2ccccc2Cl)c(=O)c2ccccc12)c1cccnc1`, for which, in assay [1], the Potency was 3.38 µM (active). For the same compound, the Potency result in assay [2], in assay [3], in assay [4] and in assay [5] was “inactive” in each case.

As for `CC(=O)Nc1ccc(C=NNc2ccc(S(=O)(=O)Nc3ccccc3C(=O)O)cc2[N+](=O)[O-])cc1`, the Potency in assay [1] was 28.2 µM (active). Also, the Potency entry in assay [2] and in assay [4] was “inactive” each time. In addition, the activation in assay [3] was 0.331% [at 17.1 µM, percent relative to cAMP agonist control]. Besides, the activity change, negative = inhibition in assay [5] is 0.935% [at 30.8 µM].

`Clc1ccc2nc(C3CCCCC3)c(CC3CCCCC3)n2c1`: the Potency result in assay [1], in assay [2] and in assay [4] was “inactive” throughout. Also, in assay [3], the activation was -3.07% [at 17.1 µM, percent relative to cAMP agonist control]. Besides, in assay [5], the activity change, negative = inhibition is -0.327% [at 30.8 µM].

With `COc1ccc(C(=O)NCc2ccc3c(c2)CCN3C(=O)c2ccc(C)cc2)cc1`, the Potency result in assay [1], in assay [2], in assay [3], in assay [4] and in assay [5] was “inactive” each time.

Regarding `COc1ccc(C(=O)Nc2ccc(-c3cc4ccccc4oc3=O)c(C)c2)cc1OC`, the Potency result in assay [1], in assay [2], in assay [3], in assay [4] and in assay [5] was “inactive” each time.

In the case of `Cc1ccc(C)c(S(=O)(=O)N2CCN(C(=O)CCCc3c[nH]c4ccccc34)CC2)c1`, the Potency result in assay [1], in assay [2] and in assay [4] was “inactive” each time. In assay [3], the activation was 2.96% [at 17.1 µM, percent relative to cAMP agonist control]. Moreover, in assay [5], the activity change, negative = inhibition was -6.79% [at 30.8 µM].

Turning to `Cc1ccc(S(=O)(=O)CC(=O)N(CCCN(C)C)c2nc3ccc(C)cc3s2)cc1`, the Potency entry in assay [1], in assay [2], in assay [3], in assay [4] and in assay [5] was “inactive” throughout.
